From PubChem BioAssay AID1159580 (chemical genetic matrix, 2015)
Among all 5,500 compounds or so, about 2,000 (36%) were called active. Not shown: some 18% with an inconclusive outcome. No stated cut-off is given here; in the data, active means normalized growth mostly below about 0.91 (no sharp cut-off); inconclusive means no clear call, values can overlap the other calls; inactive means mostly above about 0.92. The list shows a part of the results.

Assay: chemical genetic growth profiling, strain panel (AID 1159580);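 further: tested at 20 µM; growth read once vehicle control cultures reached saturation at 30 °C; 1 = growth at the plate median or of vehicle wells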
Details: S. cerevisiae deletion strains, growth OD

Measured: normalized growth

C[C@@H]1O[C@H](C[N+](C)(C)C)CS1
inactive: locus YAL040C, strain CLN3, stronger effect = lower value 1.02 | locus YCL061C, strain MRC1 (second series), stronger effect = lower value 1.01 | locus YDR363W, strain ESC2, stronger effect = lower value 1.03 | locus YER002W, strain NOP16, stronger effect = lower value 0.997 | locus YJR075W, strain HOC1, stronger effect = lower value 1.02 | locus YMR263W, strain SAP30, stronger effect = lower value 1.01 | locus YNL153C, strain GIM3, stronger effect = lower value 1.01 | locus YNL175C, strain NOP13, stronger effect = lower value 1.01 | locus YNL197C, strain WHI3, stronger effect = lower value 1.01 | locus YNL224C, strain SQS1, stronger effect = lower value 0.993 | locus YNL322C, strain KRE1, stronger effect = lower value 1.02 | locus YOR083W, strain WHI5 (second series), stronger effect = lower value 1.05 | locus YPL241C, strain CIN2, stronger effect = lower value 1.01

CC(C)(CO)[C@@H](O)C(=O)NCCCO
inactive: locus YHR030C, strain SLT2, stronger effect = lower value 1.09 | locus YHR079C, strain IRE1, stronger effect = lower value 0.97 | locus YJL095W, strain BCK1, stronger effect = lower value 1.01 | locus YJR066W, strain TOR1, stronger effect = lower value 0.936 | locus YLR113W, strain HOG1, stronger effect = lower value 0.968 | locus YNL183C, strain NPR1, stronger effect = lower value 0.932 | locus YOR231W, strain MKK1, stronger effect = lower value 0.998 | locus YPL256C, strain CLN2, stronger effect = lower value 0.988
